Several values for one entry are separate records, joined by “and”; a condition that tells them apart may be missing. Identical values can stand only once.
Legend:
[1] = test system: Botulinum neurotoxin type F light chain protease (Clostridium botulinum); test: Clostridium botulinum type F light chain protease inhibitors, microsphere substrate cleavage, validation (AID 588459); details: multiplex microsphere protease substrate cleavage assay, flow cytometry; at 10 µM; hits give high values
[2] = target: Botulinum neurotoxin type A (Clostridium botulinum) (UniProt P0DPI0); test: BoNT/A light chain protease inhibitors, biochemical, multiplex microsphere flow cytometry, validation set (AID 588460); details: at 10 µM, hits give high values
[3] = target: Lethal factor (Bacillus anthracis) (UniProt P15917); test: Bacillus anthracis lethal factor inhibition, microsphere flow cytometry protease assay, validation at 10 µM (AID 588461); details: multiplex microsphere protease cleavage assay, hits give high values

Measured: inhibition

Botulinum neurotoxin type A (Clostridium botulinum), sequence (P0DPI0 whole entry, looked up): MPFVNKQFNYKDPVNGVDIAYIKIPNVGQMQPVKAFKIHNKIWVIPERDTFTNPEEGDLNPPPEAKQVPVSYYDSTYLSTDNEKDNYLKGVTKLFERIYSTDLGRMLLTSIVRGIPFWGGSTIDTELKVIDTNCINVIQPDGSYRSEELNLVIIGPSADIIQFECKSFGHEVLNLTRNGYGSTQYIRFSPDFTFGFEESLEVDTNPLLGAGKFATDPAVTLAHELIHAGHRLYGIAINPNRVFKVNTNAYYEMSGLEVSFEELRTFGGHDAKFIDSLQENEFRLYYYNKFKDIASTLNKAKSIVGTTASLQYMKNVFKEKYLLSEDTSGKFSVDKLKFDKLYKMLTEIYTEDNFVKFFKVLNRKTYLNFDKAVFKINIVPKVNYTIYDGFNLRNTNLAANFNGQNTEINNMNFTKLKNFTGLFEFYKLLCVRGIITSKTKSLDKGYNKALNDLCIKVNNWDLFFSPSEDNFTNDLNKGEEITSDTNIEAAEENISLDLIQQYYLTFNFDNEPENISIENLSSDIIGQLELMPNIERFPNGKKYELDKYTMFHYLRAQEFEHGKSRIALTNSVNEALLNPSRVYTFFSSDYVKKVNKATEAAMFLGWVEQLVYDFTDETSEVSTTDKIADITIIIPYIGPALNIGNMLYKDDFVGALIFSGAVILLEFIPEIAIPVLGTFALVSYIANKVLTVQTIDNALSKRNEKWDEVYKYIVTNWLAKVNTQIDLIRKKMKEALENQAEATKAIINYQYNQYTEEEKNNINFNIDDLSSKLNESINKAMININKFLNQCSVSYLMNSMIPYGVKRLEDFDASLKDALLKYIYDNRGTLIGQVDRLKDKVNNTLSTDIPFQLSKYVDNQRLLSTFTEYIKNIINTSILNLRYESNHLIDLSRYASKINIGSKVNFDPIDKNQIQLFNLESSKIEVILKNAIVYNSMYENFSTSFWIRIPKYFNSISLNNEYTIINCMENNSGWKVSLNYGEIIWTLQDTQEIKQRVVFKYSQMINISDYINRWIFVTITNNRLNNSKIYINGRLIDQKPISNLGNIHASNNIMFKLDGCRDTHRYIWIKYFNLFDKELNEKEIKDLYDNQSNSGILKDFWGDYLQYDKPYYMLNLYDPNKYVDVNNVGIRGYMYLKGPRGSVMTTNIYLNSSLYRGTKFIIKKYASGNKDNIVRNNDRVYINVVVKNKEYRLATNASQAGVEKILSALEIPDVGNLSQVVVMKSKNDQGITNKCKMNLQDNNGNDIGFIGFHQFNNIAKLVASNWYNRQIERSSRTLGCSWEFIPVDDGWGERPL
Lethal factor (Bacillus anthracis), sequence (P15917 whole entry, looked up): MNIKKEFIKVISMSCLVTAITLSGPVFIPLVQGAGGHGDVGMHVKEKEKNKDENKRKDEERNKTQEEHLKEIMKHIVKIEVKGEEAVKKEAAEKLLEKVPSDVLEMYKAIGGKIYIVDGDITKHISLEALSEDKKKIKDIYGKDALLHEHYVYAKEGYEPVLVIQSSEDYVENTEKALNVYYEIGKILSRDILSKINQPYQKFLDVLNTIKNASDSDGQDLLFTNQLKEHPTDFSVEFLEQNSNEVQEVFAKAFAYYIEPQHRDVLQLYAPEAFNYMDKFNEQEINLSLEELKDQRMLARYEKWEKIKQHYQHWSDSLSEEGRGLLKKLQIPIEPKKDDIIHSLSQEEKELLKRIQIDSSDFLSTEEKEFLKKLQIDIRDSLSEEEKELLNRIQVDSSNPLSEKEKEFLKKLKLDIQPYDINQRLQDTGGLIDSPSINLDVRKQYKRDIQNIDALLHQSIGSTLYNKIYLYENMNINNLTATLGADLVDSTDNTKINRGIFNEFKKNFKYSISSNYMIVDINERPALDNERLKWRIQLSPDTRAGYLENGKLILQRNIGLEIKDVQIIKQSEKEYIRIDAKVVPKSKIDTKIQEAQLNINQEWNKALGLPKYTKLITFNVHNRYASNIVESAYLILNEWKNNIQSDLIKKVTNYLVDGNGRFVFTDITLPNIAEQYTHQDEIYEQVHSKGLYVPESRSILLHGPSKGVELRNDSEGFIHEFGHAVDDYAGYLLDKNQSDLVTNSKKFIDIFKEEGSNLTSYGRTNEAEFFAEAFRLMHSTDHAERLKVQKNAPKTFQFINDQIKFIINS

CC(C)C1CC(CCNCc2ccc(N(C)C)cc2)(c2ccccc2)CCO1 (centres undefined)
inactive: [1] -3.7% | [2] -1.8% | [3] -9.1%

COc1ccc(OC)c(C(=O)c2coc3ccc(O)cc23)c1
inactive: [1] -0.5% | [2] -1.6% | [3] 7%

COc1ccccc1C(O)c1nccn1C (centres undefined)
inactive: [1] 1.9% | [2] -0.7% | [3] 0.4%

CC(C)(C)NC[C@H](O)COc1nsnc1N1CCOCC1
inactive: [1] 0.1% | [2] 0% | [3] -3.8%

O=C(Nc1cccc(Oc2c(F)c(F)c(F)c(F)c2F)c1)N1C[C@@H]2C[C@@H](C1)c1cccc(=O)n1C2
inactive: [1] 2.7% | [2] 1.4% | [3] 7.2%

CC(C)CC(=O)OC1C(N2CCOCC2)c2c(ccc(/C=C/C(=O)N3CCOCC3)c2O)OC1(C)C (centres undefined)
inactive: [1] 0.5% | [2] -0.5% | [3] -0.5%

CSCCC(NC(=O)/C(=C/c1ccc2c(c1)OCO2)NC(=O)c1cccc([N+](=O)[O-])c1)C(=O)O (centres undefined)
inactive: [1] -1.7% | [2] 0.6% | [3] -9.5%

CCOc1cc2c3c(c1)C(C)=CC(C)(C)N3C(=O)C2=O
inactive: [1] 1.1% | [2] -2.5% | [3] -4%

CC(=O)N=c1sc(S(N)(=O)=O)nn1C
inactive: [1] 4.1% | [2] 0.8% | [3] 4.2%

CC1(C)c2ccccc2N2CC(=O)NC21/C=C/c1ccco1 (centres undefined)
inactive: [1] 3.2% | [2] 0.5% | [3] 0.4%

COc1ccccc1N1CCN(CC(O)COc2cccc3ccccc23)CC1 (centres undefined)
inactive: [1] -2% | [2] -2.3% | [3] -6.6%

Nc1ccc(-c2nc3ncccc3o2)c(Cl)c1
inactive: [1] -2.1% | [2] -1.8% | [3] -10.9%

CC(=O)[C@H]1CC[C@H]2[C@@H]3CCC4=CC(=O)CC[C@]4(C)[C@H]3CC[C@]12C
inactive: [1] 2.7% | [2] 1.5% | [3] 3.1%

O=c1cc(-c2ccc3c(c2)OCCO3)oc2ccc(Cl)cc12
inactive: [1] 0.8% | [2] -0.6% | [3] 0.9%

COc1cc2c(cc1OC)CN(C(=O)c1ccc(S(=O)(=O)N(C)c3ccccc3)cc1)CC2
inactive: [1] 0.9% | [2] 0.6% | [3] 3.4%

CCOCCn1c(C(C)O)nc2ccccc21 (centres undefined)
inactive: [1] 4% | [2] 0.3% | [3] 3.1%

Nc1nc(Cl)nc2c1ncn2[C@@H]1O[C@H](CO)[C@@H](O)[C@H]1O
inactive: [1] 3.3% | [2] 0.5% | [3] -6.9%

O=C(OCC(O)C(O)COC(=O)c1ccccc1)c1ccccc1 (centres undefined)
inactive: [1] -0.4% | [2] 0.6% | [3] 2.1%

CC(=O)[C@H]1CC[C@H]2[C@@H]3C[C@H](C)C4=CC(=O)CC[C@]4(C)[C@H]3[C@@H](O)C[C@]12C
inactive: [1] 5.1% | [2] 0.9% | [3] -8.6%

c1ccc(Nc2cccc3c(Nc4ccccc4)cccc23)cc1
inactive: [1] -3.6% | [2] -3% | [3] -25.4%

CCOC(=O)C1=C(C)N[C@@]2(O)c3ccccc3C(=O)[C@@]12O
inactive: [1] 2.4% | [2] 0.5% | [3] -1.2%

CC(C)(C)NCC(O)c1cc(O)cc(O)c1 (centres undefined)
inactive: [1] -5.4% | [2] 0.7% | [3] 3.9%

O=C1CCCN1C(=O)CCC(=O)N1CCCC1=O
inactive: [1] -1.4% | [2] 0.3% | [3] -2.8%

CCOC(=O)c1cc2cc3ccccc3cc2[nH]1
inactive: [1] 3.4% | [2] -0.1% | [3] 5.8%

CC(=O)CCCCn1c(=O)c2c(ncn2C)n(C)c1=O
inactive: [1] -1.6% | [2] 0.1% | [3] -6.2%

O=C(/C=C/c1ccc(Cl)cc1)NCCc1ccccc1
inactive: [1] -4% | [2] 0.4% | [3] 2.3%

CCOC(=O)c1oc2cc(O)cc(C)c2c(=O)c1-c1cscn1
inactive: [1] 1.4% | [2] 1.8% | [3] -2.6%

CC1(C)S[C@@H]2[C@H](NC(=O)[C@H](N)c3ccccc3)C(=O)N2[C@H]1C(=O)O
inactive: [1] 2.6% and -3.6% | [2] 2.2% and -0.7% | [3] 5% and -3%
